PubChem BioAssay (NCI)
Where “and” joins values, the source holds several entries; their conditions need not be identical. Equal entries are not always repeated. Compounds without any hit were thinned out: in the full panel of roughly 83,000, 20% have a hit.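 Interpretation: 100, growth as untreated; towards 0, rising growth inhibition; 0, no net growth; 0 to -100, cell death. Compounds scoring below 10 were considered active.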 Calls of active or inactive are those of the source.

Each compound was assayed on HL-60(TB) leukemia (assay: NCI-60 one-dose screen, 48 h (100 = growth as untreated, 0 = no growth, -100 = all killed)). Settings: 10 µM unless noted.
With `COc1ccc(-n2c(C)nc3c(c(C)nn3-c3ccccc3)c2=O)cc1` the growth was -18.3% (active).
With `CCOc1ccc2nc3cc(N)ccc3c(N)c2c1` the growth was 117% (inactive) and 86.7% (inactive).
`O=C(/C=C/c1ccc(Cl)s1)c1ccc(Cl)s1` was tested, and the growth was 119% (inactive) and 111% (inactive).
`COc1ccc(S(=O)(=O)Nc2ccc(OCc3nnc(-c4ccc(Cl)cc4)o3)c(F)c2)cc1` was tested, and the growth was 51.2% (inactive).
`OC1CCC(Oc2cccc3cnc(Nc4ccc5nc[nH]c5c4)nc23)CC1` (stereo not drawn) was tested, and the growth was -26.1% (active) and 9% (active).
In the case of `O=C(COc1cccc(/C=C2\COc3ccc(Cl)cc3C2=O)c1)c1ccc(Cl)cc1`, the growth is reported as 52.7% (inactive).
For `O=C(O)CC(Cl)C(Cl)CC(=O)O` (stereo not drawn), the growth was 99.5% (inactive).
For `C=C(CNCCc1ccc(O)cc1)[C@@H]1CC[C@]2(CO)CC[C@]3(C)[C@H](CC[C@@H]4[C@@]5(C)CCC(NCCO)C(C)(C)[C@@H]5CC[C@]43C)[C@@H]12` (stereo partly drawn), the growth was -46.4% (active).
With `O=C(Cc1ccc(/C=C/C(=O)c2ncc[nH]2)cc1)Nc1ccc(C(F)(F)F)cc1` the growth was -5.94% (active).
With `COc1ccc(/C=N/C2=C(C#N)C(c3cccc(Cl)c3)c3c(ccc4ccccc34)O2)cc1` (stereo not drawn) the growth was -18.6% (active).
In the case of `COC(=O)c1n[nH]c2ccc3nc(-c4cn[nH]c4C(F)(F)F)c4c(c3c12)CCCC4`, the growth is reported as 70% (inactive).
In the case of `COc1ccc2nc(-c3ccc(Cl)cc3)cc(-c3nnc(SCC(=O)Nc4ccc(/C(C)=N\O)cc4)o3)c2c1`, the growth is reported as 61.9% (inactive).
`CC(C)(C)c1ccc(S(=O)(=O)N[C@H]2CC[C@H]3[C@@H]4CCc5cc(OS(=O)(=O)O)ccc5[C@H]4CC[C@]23C)cc1` was tested, and the growth was 19.6% (inactive).
